Measured values reported in PubChem BioAssay (EPA / NIEHS).
Where “and” joins values, the source holds several entries; their conditions need not be identical. Equal entries are not always repeated. Results filed as inconclusive are left out. The source holds several records for some structures; these can differ, active in one and inactive in another. Calls of active or inactive are those of the source. The calls were made as follows: active = hit-call score of the fitted dose curve at least 0.9, where 1 is the maximum; inconclusive = response in the unintended direction; inactive = score below 0.9.

Assay: ATG_XTT_Cytotoxicity: Cytotoxicity Assessment in the Attagene TRANS-FACTORIAL HepG2 Assay (AID 2283584);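 as to AC50: cells exposed to compound for 24 h before reading; active means loss of viability signal versus DMSO baseline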
How it was run: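 XTT readout of cell number in transfected HepG2 cells, 24 h post-dosing; DMSO serves as negative control and baseline, with activity taken as loss of viability signal.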

Q: With `CCCCCCC(=O)O` as the compound, how does the outcome read?
A: inactive

Q: With `CCCCCCCCCCCCc1ccccc1S(=O)(=O)O` as the compound, how does the AC50 read?
A: 156 µM (active)

Q: Which outcome does the source give for `O=C1OC2(c3ccccc31)c1cc(Br)c(O)c(Br)c1Oc1c2cc(Br)c(O)c1Br` here?
A: inactive

Q: Which outcome does the source give for `OCCC(F)(F)C(F)(F)C(F)(F)C(F)(F)C(F)(F)C(F)(F)F` here?
A: inactive

Q: Which outcome does the source give for `COCC(C)O` (stereo unspecified) here?
A: inactive

Q: For `CCCCCCCCOC(=O)CCCCCCCCC(=O)OCCCCCCCC`, which outcome is on record?
A: inactive

Q: For `C[C@@H]1C[C@H]2[C@@H]3CCC4=CC(=O)C=C[C@]4(C)[C@@]3(F)[C@@H](O)C[C@]2(C)[C@@]1(O)C(=O)COP(=O)(O)O`, which outcome is on record?
A: inactive

Q: For `CC1=C(/C=C/C(C)=C/C=C/C(C)=C/C(=O)O)C(C)(C)CCC1`, which outcome is on record?
A: inactive

Q: With `OCCC(F)(F)C(F)(F)C(F)(F)C(F)(F)C(F)(F)C(F)(F)C(F)(F)C(F)(F)F` as the compound, how does the outcome read?
A: inactive

Q: For `Cc1ccc(S(=O)(=O)O)c(C)c1`, which outcome is on record?
A: inactive

Q: With `OC1CCCCC1` as the compound, how does the outcome read?
A: inactive

Q: Which outcome does the source give for `CCCCOCCO` here?
A: inactive

Q: For `CC(O)C(=O)O` (stereo unspecified), which outcome is on record?
A: inactive

Q: Which outcome does the source give for `COc1ccc([N+](=O)[O-])cc1N` here?
A: inactive

Q: Which outcome does the source give for `CCCCCCCCCCCCCCCS(=O)(=O)Oc1ccccc1` here?
A: inactive

Q: With `CCCCC(CC)COC(=O)CCCCC(=O)OCc1ccccc1` (stereo unspecified) as the compound, how does the outcome read?
A: inactive

Q: Which AC50 does the source give for `CCCCCCCCCCCCCC[N+](C)(C)C` here?
A: 36.8 µM (active)

Q: And the outcome?
A: inactive

Q: For `O=C(OCCOCCOC(=O)c1ccccc1)c1ccccc1`, which outcome is on record?
A: inactive

Q: With `CCC(C)(C)C1CCC(O)CC1` (stereo unspecified) as the compound, how does the outcome read?
A: inactive

Q: With `CN1CCC[C@H]1c1cccnc1` as the compound, how does the outcome read?
A: inactive

Assay: TOX21_p53_BLA_p2_viability: Viability Assessment in the Tox21 HCT-116 p53 Agonism Beta-lactamase Assay, Phase 2 (AID 2283591);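 also: compound exposure lasted 16 h at 37 °C; actives lower the ATP signal meaning cytotoxicity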
How it was run: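 HCT116 p53-bla cells, 4000/well, dosed after 5 h plating (217-fold dilution of DMSO stocks) and incubated 16 h at 37C. Viability taken as cellular ATP by CellTiter-Glo luminescence after 30 min RT; signal loss marks cytotoxicity.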

Q: Which outcome does the source give for `O=C1OC2(c3ccccc31)c1cc(Br)c(O)c(Br)c1Oc1c2cc(Br)c(O)c1Br` here?
A: inactive

Q: With `CC(C)CCCCCCOC(=O)CCCCC(=O)OCCCCCCC(C)C` as the compound, how does the outcome read?
A: inactive

Q: Which outcome does the source give for `CCc1nn(C2CCCCC2)c2cc(C3(C#N)CCC(C(=O)O)CC3)ccc12` (stereo unspecified) here?
A: inactive

Q: Which outcome does the source give for `NC(=O)N1C(=O)C(C(=O)c2cc(Cl)cs2)c2cc(F)c(Cl)cc21` (stereo unspecified) here?
A: inactive

Q: For `OCCC(F)(F)C(F)(F)C(F)(F)C(F)(F)C(F)(F)C(F)(F)C(F)(F)C(F)(F)F`, which outcome is on record?
A: inactive

Q: With `CN1CCN(c2ccccc2/C=C2\SCCN(c3ccc(Cl)c(Cl)c3)C2=O)CC1` as the compound, how does the outcome read?
A: inactive

Q: For `NC(=O)N(O)[C@@H]1C=C[C@H](Oc2cccc(Oc3ccc(F)cc3)c2)C1`, which outcome is on record?
A: inactive

Q: For `CC(=O)NC1(c2cccc(F)c2)CCN(CC[C@@]2(c3ccc(Cl)c(Cl)c3)CN(c3ccccc3)C(=O)CO2)CC1`, which AC50 is on record?
A: 57.1 µM (active)

Q: With `CCN(CC)CCNc1ccc(CNC=O)c2sc3ccc(OC)cc3c(=O)c12` as the compound, how does the outcome read?
A: inactive

Q: Which AC50 does the source give for `Cc1cc(CCN2CCN(c3nsc4ccccc34)CC2)cc2c1NC(=O)CC2(C)C` here?
A: 60.5 µM (active)

Q: Which outcome does the source give for `CCCCCCCCCCCCCCCS(=O)(=O)Oc1ccccc1` here?
A: inactive

Q: For `CCCCC(CC)COC(=O)CCCCC(=O)OCc1ccccc1` (stereo unspecified), which outcome is on record?
A: inactive

Q: With `c1ccc2c(c1)Cc1ccccc1-2` as the compound, how does the outcome read?
A: inactive

Q: With `CCCCCCCCCCCCCC[N+](C)(C)C` as the compound, how does the AC50 read?
A: 49.1 µM (active) and 13.3 µM (active) and 33.7 µM (active)

Q: For `CC(O)CO` (stereo unspecified), which outcome is on record?
A: inactive
